According to PubChem BioAssay AID1159580 (chemical genetic matrix, 2015):
Among all 5,500 compounds or so, about 2,000 (36%) were called active. Another 18% or so got no clear call; they are omitted. Cut-off read from the data, not from the text of the source: active = normalized growth mostly below about 0.91 (no sharp cut-off); inconclusive = no clear call, values can overlap the other calls; inactive = mostly above about 0.92. The list shows a part of the results.

Experiment: chemical genetic growth profiling, strain panel (AID 1159580);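 note: tested at 20 µM; growth read once vehicle control cultures reached saturation at 30 °C; 1 = growth at the plate median or of vehicle wells; lower values mean less growth of the strain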
Details: growth OD

Measured: normalized growth

FC(F)(F)c1cc(-c2noc(C3CCc4ccccc4O3)n2)cc(C(F)(F)F)c1 (centres undefined)
inactive: S. cerevisiae deletion strains, locus YAL013W, strain DEP1, active compounds read low 0.999 | S. cerevisiae deletion strains, locus YBR229C, strain ROT2, active compounds read low 1.02 | S. cerevisiae deletion strains, locus YCL061C, strain MRC1, active compounds read low 0.988 | S. cerevisiae deletion strains, locus YDL101C, strain DUN1, active compounds read low 0.995 | S. cerevisiae deletion strains, locus YDL134C, strain PPH21, active compounds read low 1.03 | S. cerevisiae deletion strains, locus YDR150W, strain NUM1, active compounds read low 0.942 | S. cerevisiae deletion strains, locus YEL061C, strain CIN8, active compounds read low 1.01 | S. cerevisiae deletion strains, locus YGR078C, strain PAC10, active compounds read low 0.988 | S. cerevisiae deletion strains, locus YGR229C, strain SMI1, active compounds read low 1 | S. cerevisiae deletion strains, locus YHR030C, strain SLT2, active compounds read low 1.05 | S. cerevisiae deletion strains, locus YHR087W, strain rtc3, active compounds read low 0.994 | S. cerevisiae deletion strains, locus YJR043C, strain POL32, active compounds read low 0.998 | S. cerevisiae deletion strains, locus YJR075W, strain HOC1, active compounds read low 0.97 | S. cerevisiae deletion strains, locus YKL190W, strain CNB1, active compounds read low 1.02 | S. cerevisiae deletion strains, locus YLR039C, strain RIC1, active compounds read low 1.04 | S. cerevisiae deletion strains, locus YLR058C, strain SHM2 (second series), active compounds read low 0.995 | S. cerevisiae deletion strains, locus YLR085C, strain ARP6, active compounds read low 0.98 | S. cerevisiae deletion strains, locus YLR262C, strain YPT6, active compounds read low 1.04 | S. cerevisiae deletion strains, locus YML094W, strain GIM5, active compounds read low 0.982 | S. cerevisiae deletion strains, locus YMR219W, strain ESC1, active compounds read low 1 | S. cerevisiae deletion strains, locus YMR263W, strain SAP30, active compounds read low 0.993 | S. cerevisiae deletion strains, locus YNL153C, strain GIM3, active compounds read low 0.998 | S. cerevisiae deletion strains, locus YNL298W, strain CLA4 (second series), active compounds read low 1.01 | S. cerevisiae deletion strains, locus YNL322C, strain KRE1, active compounds read low 0.985 | S. cerevisiae deletion strains, locus YNR030W, strain Alg12, active compounds read low 0.996 | S. cerevisiae deletion strains, locus YPL055C, strain LGE1, active compounds read low 0.96 | S. cerevisiae deletion strains, locus YPL241C, strain CIN2, active compounds read low 0.985 | S. cerevisiae deletion strains, locus YPR135W, strain CTF4, active compounds read low 1.11 | S. cerevisiae strains, strain wild type, active compounds read low 1
